Each structure is given as a SMILES string. About 83,000 compounds went through this panel and 20% of them were active in at least one assay; those are over-represented in the sample as a whole.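 Plates (96-well) were seeded with cells, treated with compound at one concentration, and incubated for 48 hours before percent growth was determined.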 A number with no mark means an inactive call. Active and inactive are the calls of the source. How the source made its calls: active means growth percent below 10; inactive means the rest.

The assay has as its system HL-60(TB) leukemia. Briefly: NCI-60 one-dose screen, 48 h (100 = growth as untreated, 0 = no growth, -100 = all killed). The following applies: 10 µM unless noted.
Regarding `COc1c(Cl)ccc2c(-c3nc4cc(Cl)c(F)cc4s3)cc(=O)oc12`, the growth is -18.1% (active).
As to `Cc1ccc(Cn2c(O)c(N=NC(=O)c3ccc(S(N)(=O)=O)cc3)c3ccccc32)cc1`, the growth was 98.6%.
As to `C=CCC(CCC(CC=C)C(=O)OCC)C(=O)OCC` (stereo not given), the growth is 99.8%.
With `CC(C)(C)c1ccc(O)c(C2CCCCC2)c1`, the growth is 67.4%.
Regarding `CCCCCc1c(C)[nH]c(/C=C2\N=C(c3ccc[nH]3)C=C2Oc2ccc(OC)cc2)c1C`, the growth was -39% [100 µM] (active).
Consider `CC(=O)[C@@H]1CC[C@]2(C(N)=O)CC[C@]3(C)[C@H](CC[C@@H]4[C@@]5(C)CCCNC(C)(C)[C@@H]5CC[C@]43C)[C@@H]12`, for which the growth is 91%.
Regarding `c1csc(-c2c3ccc(=[N+]4CCCCC4)cc-3oc3cc(N4CCCCC4)ccc23)c1`, the growth was -35.5% (active).
For the compound `NS(=O)(=O)c1cccc(NC(=O)C(=O)C2C(=O)Nc3ccccc32)c1` (stereo not given), the growth is 159%.
As to `COc1ccc(OCC(O)CN2CCN(c3ccc(Cl)cc3)CC2)cc1` (stereo not given), the growth was 105%.
Consider `COc1cc(N2CCC(N(C)C)CC2)ccc1Nc1ncc(Cl)c(Nc2ccccc2P(C)(C)=O)n1`, for which the growth was 10%.
As for `COc1ccc(CC2c3cc(OC)c(OC)cc3CC[N+]2(C)CCC(=O)OCCCCCOC(=O)CC[N+]2(C)CCc3cc(OC)c(OC)cc3C2Cc2ccc(OC)c(OC)c2)cc1OC` (stereo not given), the growth is 82.9%.
Take `C=C(CC(=O)OC)C(C)=O`: the growth was 95.8%.
`CCCC(=O)NNc1[nH]c(-c2ccc(OC)cc2)cc1C(=O)OCC`: the growth was -27.7% (active).
Take `FC(F)(F)c1ccc(-c2cnc(-n3cc(COCCN4CCCCC4)nn3)nc2NC2CCCCCC2)cc1`: the growth was -63.1% (active).
As to `CC(=O)O[C@H]1CC[C@]2(C)[C@H]3CC=C4[C@@H]5[C@H](C)[C@@H](C)CC[C@]5(C(=O)NCCNCCNCCN)CC[C@@]4(C)[C@]3(C)CC[C@H]2C1(C)C`, the growth was 81.6%.
Take `COc1cc2c(cc1OC)-c1ccc3cc4c(cc3c1N(CCCn1ccnc1)C2)OCO4`: the growth is 3.45% (active).
As for `CN1CCN(Cc2ccc(NC(=O)c3cc(C#Cc4cnc(N)c5ncccc45)n(C)n3)cc2C(F)(F)F)CC1`, the figure is 107%; as for `FC(F)(F)Oc1ccc2nc3nc4ccc[nH]c4cc3c2c1`, 73.4%.
The result for `CC1OC(Oc2c(-c3ccc(O)c(O)c3)oc3cc(O)cc(O)c3c2=O)C(O)C(O)C1O` (stereo not given) reads 106%.
In the case of `CN1CCN(C(=O)[C@@]2(C)CC[C@]3(C)CC[C@]4(C)C(=CC[C@@H]5[C@@]6(C)CC[C@H](OC(=O)c7cccnc7)C(C)(C)[C@@H]6CC[C@]54C)[C@@H]3C2)CC1`, the growth was -49.1% (active).
For `Cc1ccc2[nH]c(=O)c3c(c2c1)OC(N)=C(C#N)C31C(=O)c2cccc3cccc1c23` (stereo not given), the growth was 98.6%.
As to `O=C1C(Br)=C(c2ccccc2)C(=O)C(Br)=C1c1ccccc1`, the growth was 78.6%.
On to `O=C(CSc1nnnn1-c1ccccc1)Nc1ccc(Oc2ccccc2)cc1`, for which the growth was 110%.
For `OCc1ccc(-c2ccc(-c3ccc(CO)s3)o2)s1`, the growth is 21.7%.
On to `C=Cc1nn2c(CCC(=O)c3nc4ccccc4[nH]3)nnc2s1`, for which the growth is 104%.
Turning to `O=C(/C=C/c1ccccc1)Nc1ncc(Cc2ccccc2Cl)s1`, the growth was -10.1% (active).
As for `O=[N+]([O-])c1ccccc1NCSc1ccc(Cl)cc1`, the figure is 65.7%.
As for `COC1/C=C/OC2(C)Oc3c(C)c(O)c4c(O)c(c(/C=N/N(c5ccccc5)c5ccccc5)c(O)c4c3C2=O)NC(=O)C(C)=C/C=C/C(C)C(O)C(C)C(O)C(C)C(OC(C)=O)C1C` (stereo not given), the figure is 53.1%.
As for `O=C1Nc2cc(-c3ccc(NS(=O)(=O)c4ccccc4)cc3)ccc2/C1=C/c1ccc[nH]1`, the growth was 95.7%.
As for `Cn1c2ccccc2c2c3c(c4c5cccnc5[nH]c4c21)C(=O)N(O)C3=O`, the growth was 17.2%.
Take `COc1cccc2nc3n(c12)C(c1c(F)cccc1F)SC3` (stereo not given): the growth is 70.3%.
Consider `CC(C)N(CCCC#N)C(C)C`, for which the growth was 102%.
Regarding `CCc1ccc(CCC(=O)Nc2ncc(Cc3ccccc3)s2)o1`, the growth is -40% (active).
`O=C(c1ccccc1)C(CCc1ccccn1)CCc1ccccn1`: the growth was 107%.
As for `O=C(OCc1ccc2c(Br)cc(Br)c(O)c2n1)N1CCN(C(=O)c2cc3ccccc3[nH]2)CC1`, the figure is 53.9%.
With `CC(=O)c1c(C)nc2ccccc2c1/C=C/c1ccc(F)cc1`, the growth was 95.6%.
As for `O=[N+]([O-])c1cccc(C(c2ccccc2)c2ccccc2)c1`, the figure is 88.9%; as for `CC(=O)N1Cc2ccccc2C(C)Cc2cc(Cl)ccc21` (stereo not given), 111%; as for `Cc1cc(C2=NNC(=O)Cc3cc4c(cc32)OCCO4)cc(C)c1N`, 21.6%.
For `CCOC(=O)c1ccoc1`, the growth was 118%.

Source of the values: PubChem BioAssay (NCI).
